An excerpt weighted towards active compounds, which were near 3.3% of everything screened.
PfM18AAP inh-1: PfM18AAP enzyme inhibition; recombinant PfM18AAP, H-Glu-NHMec fluorogenic cleavage; inhibition, % at 7.35 µM; actives 1.2% (n = 290,000); AID 1822;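 active means inhibition above the campaign mean inhibition over all tested compounds plus 3 SD, cut at about 28% in these data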;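 further: 0% = plate median of test compound wells and 100% = 2 mM ZnCl2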
UHRF1 binding: human UHRF1 methylated DNA binding inhibitors; actives 0.75% (n = 370,000); Q96T88; inhibition, % at 4.4 µM; UHRF1 binding to methylated oligo, TR-FRET; in the data active means inhibition above about 21%;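 further: UHRF1 SRA domain binding a hemimethylated CpG hairpin DNA probe; 0% = median of test compound wells and 100% = reference inhibitor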
Target sequence (Q96T88 whole entry, looked up, the tested form may be a part): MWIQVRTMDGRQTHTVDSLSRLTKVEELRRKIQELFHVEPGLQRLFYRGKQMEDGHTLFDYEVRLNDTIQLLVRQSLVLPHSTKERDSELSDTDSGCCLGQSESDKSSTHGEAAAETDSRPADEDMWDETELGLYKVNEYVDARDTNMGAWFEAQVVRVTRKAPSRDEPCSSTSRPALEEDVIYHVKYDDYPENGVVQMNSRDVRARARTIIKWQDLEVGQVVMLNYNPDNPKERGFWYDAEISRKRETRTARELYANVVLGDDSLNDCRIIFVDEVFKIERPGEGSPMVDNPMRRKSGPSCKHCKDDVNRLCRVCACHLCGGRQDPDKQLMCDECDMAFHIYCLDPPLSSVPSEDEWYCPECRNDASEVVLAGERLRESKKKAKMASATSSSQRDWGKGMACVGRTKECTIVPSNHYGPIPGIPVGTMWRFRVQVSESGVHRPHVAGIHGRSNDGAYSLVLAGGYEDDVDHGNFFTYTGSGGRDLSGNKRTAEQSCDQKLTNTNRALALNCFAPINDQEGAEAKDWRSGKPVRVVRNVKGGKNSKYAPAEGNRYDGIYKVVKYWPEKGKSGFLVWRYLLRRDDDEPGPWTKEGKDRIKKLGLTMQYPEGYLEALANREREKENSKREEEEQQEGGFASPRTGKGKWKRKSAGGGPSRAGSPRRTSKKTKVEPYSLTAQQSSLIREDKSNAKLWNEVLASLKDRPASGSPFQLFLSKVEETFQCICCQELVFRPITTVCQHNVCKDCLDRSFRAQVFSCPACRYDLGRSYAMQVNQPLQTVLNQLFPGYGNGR
PRMT1 inh: PRMT1 (human) inhibition, primary screen; Q99873; recombinant PRMT1, activity-based probe fluorescence polarization; inhibition, % at 2.79 µM; actives 1.3% (n = 370,000); AID 652257;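 active means inhibition above about 21% made by adding two undisclosed values, limit read from the data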
PfGluPho inh: PfG6PD (Plasmodium falciparum) enzyme inhibition | PfGluPho enzyme, NADPH resazurin-diaphorase fluorescence | inhibition, % at 20 µM | actives 0.78% (n = 350,000);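 active means inhibition reaching at least a set limit at 20 µM in the primary screen, cut at about 59% in these data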;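 further: 0% = DMSO wells with substrate and 100% = DMSO wells lacking glucose-6-phosphate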
MBD2 DNA inh: blocks human MBD2 binding to methylated DNA; Q9UBB5; TR-FRET, MBD2 binding to methylated oligonucleotide; inhibition, % at 4.4 µM; actives 0.31% (n = 370,000); in the data active means inhibition above about 13%
PfM18AAP inh-2: PfM18AAP inhibition, confirmation | shares compounds with PfM18AAP inh-1 | recombinant PfM18AAP, H-Glu-NHMec fluorogenic cleavage | inhibition, % at 7.35 µM | actives 28% (n = 2,400);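 active means mean inhibition over replicate wells above the hit cutoff set for the earlier primary screen, cut at about 29% in these data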;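 further: 0% = median of test compound wells and 100% = 2 mM ZnCl2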
CTSL1 confirm: Cathepsin L (human) inhibition, confirmation. purified cathepsin L1, Z-Leu-Arg-MCA fluorescence. inhibition, % at 5.96 µM. shares compounds with PfM18AAP inh-1. 2,400 tested, under 10 active;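 active means average inhibition across replicates above the hit cutoff set in the earlier primary screen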;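 further: 0% = median of test compound wells and 100% = Z-Phe-Ala-diazomethylketone 1 µM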
* = called active by the depositor; . = not tested or not shown.

SMILES	PfM18AAP inh-1	UHRF1 binding	PRMT1 inh	PfGluPho inh	MBD2 DNA inh	PfM18AAP inh-2	CTSL1 confirm
O=C(NNc1ccccc1[N+](=O)[O-])Nc1ccc(F)cc1F	40*	0	7	5	5	27	-3
C[C@@H]1CN([C@@H](C)CO)C(=O)c2cc(Br)cnc2O[C@@H]1CN(C)C(=O)c1ccc(F)cc1	.	-2	-2	.	11	.	.
NNC(=O)c1c(O)c2cccc3c2n(c1=O)CCC3	34*	0	1	17	2	-4	2
CC(=O)c1cc(-c2ccc(F)cc2)n(CCC(=O)Nc2cc(C)[nH]n2)c1C	57*	0	3	7	0	-48	-5
O=C(NNc1cc(Cl)cc(Cl)c1)c1cccs1	37*	-2	6	16	-3	33*	2
C[C@@H]1CN([C@@H](C)CO)C(=O)CCCn2nncc2CO[C@H]1CN(C)Cc1cccnc1	.	0	-1	-4	-1	.	.
COc1ccccc1NC(=O)C(=O)NNS(=O)(=O)c1ccc2ccccc2c1	-11	-2	2	-10	1	.	.
C/C(=C\C(=O)c1ccccc1)NNc1nc2ccccc2s1	26	2	2	-2	-1	.	.
Cc1c(C(=O)Nn2cnnc2)oc2ccccc12	81*	-3	-1	10	-6	76*	-3
COc1cc(-c2nc(C(=O)NCC3CCCO3)cc3c2[nH]c2ccccc23)cc(OC)c1OC (stereo not drawn)	6	-2	1	33	-1	.	.
COC(=O)C1CN(Cc2cn(Cc3ccc(C)cc3)nn2)CCS(=O)(=O)N1Cc1ccccc1 (stereo not drawn)	.	11	-7	.	5	.	.
Cc1ccc(-n2c(Cc3cccs3)nnc2SCC(=O)Nc2ccc(OCc3ccccc3)cc2)cc1	.	-2	0	.	2	.	.
O=C(Nc1ccc2c(c1)OCCO2)NC1(C(F)(F)F)Oc2ccccc2O1	59*	-1	9	19	-5	16	5
CC(C)(C)c1ccc(NNC(=O)C2CCC2)cc1	40*	-1	8	13	3	-20	4
Cc1cccc(Nc2ncnc(N)c2[N+](=O)[O-])n1	3	0	-2	-3	-2	.	.
CCCCNC(=O)C1c2ccccc2OCC(=O)N1CC(F)(F)F (stereo not drawn)	.	1	4	.	-3	.	.
COCCN(C(=O)COC(=O)c1cccs1)c1c(N)n(Cc2ccccc2)c(=O)[nH]c1=O	2	-1	0	-1	2	.	.
Nc1nc2c(ncn2[C@@H]2O[C@H](C(=O)NCCCc3ccccc3)[C@@H](O)[C@H]2O)c(=O)[nH]1	.	0	3	.	3	.	.
O=C(/C=C/c1ccccc1)Nn1cnnc1	80*	-3	-3	-6	2	70*	1
O=C(CNC(=O)c1ccccc1)NCCc1ccc(O)c(O)c1	84*	-4	25*	.	-1	73*	-5
COc1cc(OC)c(C(=O)C=Cc2ccc(OC)c(OC)c2)c(OC)c1	.	-2	-1	-14	-1	.	.
Cc1cccc(NC(=O)CSc2nnc(CNC(=O)c3ccco3)n2C)c1	-5	5	5	-5	-4	.	.
C/C(CC(=O)Nc1ccccc1C#N)=N\NC(=O)c1ccncc1	37*	-2	1	1	-2	-19	-4
CCCCN(C(=O)c1cccc(S(=O)(=O)N(C)c2ccc(C)cc2)c1)c1c(N)n(CC(C)C)c(=O)[nH]c1=O	.	-2	-3	-21	3	.	.
COc1cc2ccc(=O)oc2c(O)c1OCC=C(C)C	40*	3	5	-12	4	-38	2
SMILES	PfM18AAP inh-1	UHRF1 binding	PRMT1 inh	PfGluPho inh	MBD2 DNA inh	PfM18AAP inh-2	CTSL1 confirm
Cc1cc(S(=O)(=O)N2CCOCC2)ccc1OCC(=O)NCC1CCCO1 (stereo not drawn)	-2	1	0	-3	1	.	.
CCCCn1c(NC(C)=O)c(C#N)c2nc3ccccc3nc21	11	-7	-3	55	-6	.	.
C=CCN1C[C@@H](COCc2ccccc2)OCCS1(=O)=O	.	0	0	.	-8	.	.
CC(Sc1nc(C(C)(C)C)cc(-c2ccccc2)c1C#N)C(=O)Nc1ccccc1 (stereo not drawn)	33*	0	2	46	-1	-18	-1
O=C(COc1coc(CN2CCc3ccccc3C2)cc1=O)Nc1cccc(Cl)c1	.	-1	-3	7	2	.	.
O=S1(=O)c2ccc(Br)cc2OC[C@H](Cc2ccccc2)N1Cc1cn(CCC2OCCCO2)nn1	.	0	-3	.	0	.	.
S=c1[nH]c(-c2ccccc2)cn1/N=C/c1ccncc1	51*	-4	4	53	-1	43*	-7
CCc1noc(C)c1C(=O)NNC(=O)c1ccccc1F	.	2	-1	-16	6	.	.
Cc1onc(-c2c(Cl)cccc2Cl)c1C(=O)Nn1cnnc1	45*	-1	-1	9	2	37*	2
CCn1c(COc2ccc3ccccc3c2C)nnc1SCC(=O)Nc1cccc(C(=O)O)c1	-12	7	7	-12	8	.	.
CCn1c(-c2cc(-c3ccccc3)sc2N)n[nH]c1=S	41*	-1	9	34	-6	8	4
Cn1ccc(C(=O)NC(=S)Nc2ccc([N+](=O)[O-])cc2O)n1	34*	1	-2	-16	-5	41*	-4
NC(=O)N/N=C/c1coc2ccc(O)cc2c1=O	66*	-5	-2	4	-1	57*	-3
CN(C)c1cccc(C(=O)OCC(=O)Nc2ccccc2Cl)c1	5	6	6	2	7	.	.
CCN(CCCNC(=O)CN1C(=O)COc2ccccc21)c1cccc(C)c1	49*	-2	4	14	-4	-12	2
O=c1cc(-c2ccccc2)oc2cc(O)ccc12	.	-8	-5	6	1	.	.
Cc1ccnc(NC(=S)N2CCN(c3cccc(C(F)(F)F)c3)CC2)c1	39*	-1	19	53	-7	-20	7
CCCCc1c(-c2ccccc2OC)ncn1Cc1ccc(OC)c(Cl)c1	.	3	8	.	5	.	.
Cc1noc(NS(=O)(=O)c2ccc(NC(=O)CSc3ncccn3)cc2)c1C	-1	4	5	-11	-3	.	.
COC(=O)[C@H](Cc1ccccc1)N[C@H](c1ccc(OC)cc1)[C@@H](O)Cc1ccccc1	.	0	0	.	-3	.	.
Cc1ccc(-c2cc([C@H]3[C@H]4C=CC[C@@H](C)[C@@H]4C(=O)N3Cc3ccccc3)ccc2F)cc1	.	1	2	21	4	.	.
COc1ccc(NC(=O)CN2CCN(c3ccccc3Cl)CC2)cc1	5	-2	-1	-6	-3	.	.
C[C@H]1[C@@H](OC(=O)Nc2ccc(Cl)cc2)CC[C@@]23CCCN2C(=O)CCC[C@@H]13	.	0	-1	.	1	.	.
Cc1ccc(NC(=O)CSc2nnc3n2CCCCC3)cc1S(=O)(=O)N1CCOCC1	.	0	-2	-6	-6	.	.
C/C(=N\NC(=O)c1cccc(N/N=C(\C)c2cc(O)ccc2O)c1)c1cc(O)ccc1O	40*	-5	6	26	-1	42*	-3
